The panel holds about 79,000 compounds, 15% with a hit somewhere; the sample as a whole holds those more often. Calls of active or inactive are those of the source. Cut-off read from the data, not from the text of the source: active = growth inhibition above about 70%; inactive = the rest.
Assays:
[1] = NCI Yeast Anticancer Drug Screen. Data for the rad52 strain (AID 147);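 note: 0% = growth of vehicle-treated control cultures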; conditions: S. cerevisiae rad52 mutant growth inhibition, stronger effect = higher value
Summary of the method: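 Here a repair-compromised yeast strain receives each compound; its growth is then quantified and normalised to vehicle-only controls.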

[2] = NCI Yeast Anticancer Drug Screen. Data for the wt1 strain (AID 149);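 note: 0% = growth of vehicle-treated wt1 cultures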; conditions: S. cerevisiae wt1 strain (SPY 50644) growth inhibition, stronger effect = higher value
Summary of the method: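 Growth inhibition read against vehicle controls after compound exposure of the wt1 yeast strain.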

[3] = NCI Yeast Anticancer Drug Screen. Data for the rad50EPP+ strain (AID 151);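 note: 0% = growth of vehicle-treated control cultures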; conditions: S. cerevisiae rad50 mutant strain, stronger effect = higher value
Summary of the method: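 Read-out is yeast growth inhibition relative to vehicle; cells used were the rad50EPP+ strain.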

[4] = NCI Yeast Anticancer Drug Screen. Data for the mgt1 strain (AID 153); conditions: S. cerevisiae mgt1 mutant growth inhibition, stronger effect = higher value
Summary of the method: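 Measured: inhibition of mgt1 yeast growth by compound, normalized to vehicle-treated cultures.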

[5] = NCI Yeast Anticancer Drug Screen. Data for the rad50 strain (AID 155);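 note: 0% = growth of vehicle-only cultures of the same strain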; conditions: S. cerevisiae rad50 strain growth inhibition, stronger effect = higher value
Summary of the method: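 Readout: growth inhibition relative to vehicle-treated cultures. Compound exposure was carried out in a genetically defined yeast strain deficient in DNA damage repair.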

[6] = NCI Yeast Anticancer Drug Screen. Data for the mec2-1 strain (AID 157); conditions: S. cerevisiae mec2-1 strain, stronger effect = higher value
Summary of the method: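 Using mec2-1 yeast: add compound, measure growth, express inhibition versus vehicle-treated cultures.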

[7] = NCI Yeast Anticancer Drug Screen. Data for the rad14 strain (AID 159);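 note: 0% = growth of vehicle-treated control cultures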; conditions: S. cerevisiae rad14 strain growth inhibition, stronger effect = higher value
Summary of the method: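 Growth inhibition vs vehicle controls; genetically altered yeast strain (DNA damage repair defect) treated with test compounds.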

[8] = NCI Yeast Anticancer Drug Screen. Data for the sgs1 mgt1 strain (AID 161);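 note: 0% = growth of cultures given vehicle only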; conditions: S. cerevisiae sgs1 mgt1 strain, stronger effect = higher value
Summary of the method: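 Yeast cells carrying a defined DNA-repair defect were exposed to test compounds. Growth inhibition was measured relative to vehicle-treated controls.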

[9] = NCI Yeast Anticancer Drug Screen. Data for the CLN2oe strain (AID 163);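 note: 0% = growth of vehicle-only control cultures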; conditions: S. cerevisiae CLN2oe strain, stronger effect = higher value
Summary of the method: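 Whole-cell yeast growth assay. A strain engineered for altered cell-cycle control received compound, and inhibition relative to vehicle-treated cultures was recorded.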

[10] = NCI Yeast Anticancer Drug Screen. Data for the cln2 rad14 strain (AID 165);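 note: 0% = growth equal to vehicle treated cultures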; conditions: S. cerevisiae cln2 rad14 strain, stronger effect = higher value
Summary of the method: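 Yeast strain cln2 rad14, bearing defects in cell cycle control and DNA repair, serves as the test system; values reflect growth inhibition compared with vehicle.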

[11] = NCI Yeast Anticancer Drug Screen. Data for the bub3 strain (AID 167); conditions: S. cerevisiae bub3 mutant strain, stronger effect = higher value
Summary of the method: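 Readout: yeast growth inhibition, expressed relative to vehicle-only wells. The test organism is a mutant strain from a panel with lesions in DNA repair or checkpoint genes.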

[12] = NCI Yeast Anticancer Drug Screen. Data for the wt2 strain (AID 169);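 note: 0% = growth of vehicle-treated yeast cultures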; conditions: S. cerevisiae wt2 strain growth inhibition, stronger effect = higher value
Summary of the method: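 Treated yeast vs. vehicle-treated yeast: growth inhibition determined.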

[13] = NCI Yeast Anticancer Drug Screen. Data for the mlh1 strain (AID 171);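 note: 0% = growth of vehicle-treated control cultures of the same strain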; conditions: S. cerevisiae mlh1 strain growth inhibition, stronger effect = higher value
Summary of the method: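 A yeast strain with a defined genetic lesion serves as the test organism. Cultures receive compound or vehicle, and growth is measured.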

[14] = NCI Yeast Anticancer Drug Screen. Data for the sgs1 strain (AID 173);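 note: 0% = growth of vehicle-only control cultures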; conditions: S. cerevisiae sgs1 mutant, stronger effect = higher value
Summary of the method: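 A genetically defined yeast mutant is incubated with the test compound, and its growth is compared to that of the same strain given vehicle.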

[15] = NCI Yeast Anticancer Drug Screen. Data for the mlh1 rad18 strain (AID 175); conditions: S. cerevisiae mlh1 rad18 strain growth inhibition, stronger effect = higher value
Summary of the method: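 Steps: expose repair-defective yeast to compound; measure growth; express inhibition against vehicle-treated controls.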

[16] = NCI Yeast Anticancer Drug Screen. Data for the rad18 strain (AID 177); conditions: S. cerevisiae rad18 mutant growth inhibition, stronger effect = higher value
Summary of the method: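 Measured value is growth inhibition of a yeast strain bearing a DNA repair alteration, referenced to vehicle-treated cells.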

[17] = at 5.0 µM (retest, dose inferred, filed as 0.5)
[18] = at 50.0 µM (retest, dose inferred, filed as 5.0)

Measured: growth inhibition

COc1ccc([N+](=O)[O-])c2c(NCCCN(C)C)c3ccccc3nc12
active: [1]; at 33.0 µM 72% | [1]; at 100.0 µM 89% | [5]; [18] 90% | [5]; at 100.0 µM 71% | [6]; [18] 99% | [6]; at 100.0 µM 85% | [7]; at 33.0 µM 80% | [7]; at 100.0 µM 94% | [8]; [18] 79% | [10]; [18] 98% | [11]; [17] 91% | [11]; [18] 100% | [14]; at 33.0 µM 83% | [14]; at 100.0 µM 90% | [15]; [18] 98% | [16]; at 3.7 µM 82% | [16]; at 11.0 µM 90% | [16]; at 33.0 µM 93% | [16]; at 100.0 µM 95%
inactive: [1]; at 1.2 µM 15% | [1]; at 3.7 µM 30% | [1]; at 11.0 µM 58% | [2]; at 1.2 µM 1% | [2]; at 3.7 µM 1% | [2]; at 11.0 µM 3% | [2]; at 33.0 µM 9% | [2]; at 100.0 µM 23% | [3]; at 1.2 µM -3% | [3]; at 3.7 µM 3% | [3]; at 11.0 µM 13% | [3]; at 33.0 µM 22% | [3]; at 100.0 µM 45% | [4]; at 1.2 µM 2% | [4]; at 3.7 µM 2% | [4]; at 11.0 µM 6% | [4]; at 33.0 µM 10% | [4]; at 100.0 µM 42% | [5]; at 1.2 µM 5% | [5]; at 3.7 µM -1% | [5]; [17] 16% | [5]; at 11.0 µM 11% | [5]; at 33.0 µM 50% | [5]; at 50.0 µM 49.1% | [6]; at 1.2 µM 4% | [6]; at 3.7 µM 4% | [6]; [17] -3% | [6]; at 11.0 µM 12% | [6]; at 33.0 µM 47% | [6]; at 50.0 µM 12.9% | [7]; at 1.2 µM 4% | [7]; at 3.7 µM 10% | [7]; at 11.0 µM 29% | [8]; [17] 5% | [8]; at 50.0 µM 46.8% | [9]; at 1.2 µM -3% | [9]; at 3.7 µM 3% | [9]; at 11.0 µM 2% | [9]; at 33.0 µM 8% | [9]; at 100.0 µM 25% | [10]; [17] 42% | [10]; at 50.0 µM 66.2% | [11]; at 1.2 µM -2% | [11]; at 3.7 µM -2% | [11]; at 11.0 µM -4% | [11]; at 33.0 µM 1% | [11]; at 50.0 µM -29% | [11]; at 100.0 µM 9% | [12]; at 1.2 µM 1% | [12]; at 3.7 µM 2% | [12]; at 11.0 µM 5% | [12]; at 33.0 µM 17% | [12]; at 100.0 µM 38% | [13]; at 1.2 µM 0% | [13]; at 3.7 µM 2% | [13]; at 11.0 µM 4% | [13]; at 33.0 µM 19% | [13]; at 100.0 µM 45% | [14]; at 1.2 µM 12% | [14]; at 3.7 µM 31% | [14]; at 11.0 µM 56% | [15]; [17] 7% | [15]; at 50.0 µM 68.5% | [16]; at 1.2 µM 62%

Source: PubChem BioAssay (NCI)
